# Experimental data from PubChem BioAssay (NCI).
# This is part of a sample that, as a whole, favours compounds with a hit. Of some 83,000 tested, about 20% had one in any assay.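 For each line, cells grew in 96-well plates with the test compound present at a single concentration for 48 hours.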 Values without a mark were called inactive. Active and inactive are the calls of the source. Rule for the calls: active = growth percent below 10; inactive = the rest.
# System: MDA-MB-468 breast
# Assay: NCI-60 one-dose screen, 48 h (100 = growth as untreated, 0 = no growth, -100 = all killed)
# Conditions: 10 µM unless noted
row,Compound,growth
1,Cc1ccc(-c2c3c(N)c4c(nc3nc3c2c(C)nn3-c2ccccc2)CCCC4)cc1,107%
2,Nc1ncnc2c1N=C(c1ccc(Br)cc1)CC(c1cccc(Nc3ccnc4cc(C(F)(F)F)ccc34)c1)N2 (stereo unspecified),60.7%
3,CC(C)C[C@H](NC(=O)Cn1ccc(NCc2ccccc2)cc1=O)B(O)O,-41.2% (active)
4,COCCn1cc(-c2csc(-c3c[nH]c4ccc(Br)cc34)n2)c2cccnc21,0.403% (active)
5,Cc1ccc(C(C)C)c(OCC(=O)O)c1,98.9%
6,Cc1nccc2c3ccc(OCc4cn(Cc5ccc(Br)cc5)nn4)cc3n(CCCc3ccccc3)c12,93.4%
7,Fc1cc2[nH]ncc2c2c3c(c(-c4cn[nH]c4C(F)(F)F)nc12)C1CCC3C1 (stereo unspecified),11.5%
8,O=C(Cn1c2ccccc2c2ccncc21)N/N=C\c1ccc2ccccc2c1,19.7%
9,COc1ccc(C2CC(c3ccc(Nc4ccnc5cc(Cl)ccc45)cc3)=NN2C=O)cc1 (stereo unspecified),9.91% (active)
10,CSc1nc(C)c(C(=O)CCN2CCN(c3ccccn3)CC2)s1,87.1%
11,COc1ccccc1N1C(=O)/C(=C/C2=Cc3ccccc3OC2)SC1=S,95%
12,Nc1nc2ccccc2c2c1S(=O)(=O)c1ccc(Cl)cc1C2=O,10.8%
13,Nc1ccc(Oc2ccccc2)c(Cl)c1,92.1%
14,CCCCCCCCCCCCCCCCC1CC(=O)OC1=O (stereo unspecified),119%
15,CCCOC(=O)C(O)c1ccccc1 (stereo unspecified),102%
16,Cc1cc(Nc2ccc(OCc3ccccc3)cc2)nc2cc(O)ccc12,6.48% (active)
